VHR inh abs: VHR1 phosphatase inhibitors, primary screen, biochemical, absorbance, uHTS. recombinant VHR phosphatase, pNPP absorbance. inhibition, % at 13.3 µM. hit rate 0.52% among 290,000. AID 1654, 2009; in the data active = inhibition above about 50%
Target sequence (P51452 whole entry, looked up): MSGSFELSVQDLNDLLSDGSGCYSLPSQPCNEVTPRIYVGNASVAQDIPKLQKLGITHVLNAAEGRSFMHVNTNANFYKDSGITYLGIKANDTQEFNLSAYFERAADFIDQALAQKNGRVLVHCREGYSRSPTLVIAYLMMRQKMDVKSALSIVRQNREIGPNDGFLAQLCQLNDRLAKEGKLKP
PfHsp40 rescue: rescue of yeast from PfHsp40 toxicity, primary screen, S. cerevisiae, ATP luminescence; S. cerevisiae expressing PfHsp40, growth rescue; growth rescue, % at 12.5 µM; hit rate 0.68% among 340,000; in the data active = growth rescue above about 28%, passing the limit was not always enough;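 also: yeast W303a lacking pdr1 and pdr3 grown in galactose medium; growth measured after three days at 30 °C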
Sa ugtP lethal: growth inhibition of ugtP-null S. aureus, primary screen, RN4220 ugtP deletion, OD600. 16 h. growth inhibition, % (test concentration not listed). hit rate 0.54% among 330,000; in the data active = growth inhibition above about 68%;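 also: plate controls were untreated wells for no effect and antibiotic for full effect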
Sa RN4220 lethal: growth inhibition of S. aureus RN4220, primary screen, OD600. 16 h. inhibition, % (no concentration beside the values). hit rate 0.33% among 330,000. AID 1259311, 2017; in the data active = inhibition above about 85%;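 also: plate controls were untreated cells for no effect and reference antibiotic for full effect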
PrPC surface inh: inhibitors of human cell surface prion protein PrPC, primary screen, cell-based, TR-FRET; Major prion protein (Homo sapiens), P04156; TR-FRET read-out; inhibition, % at 13.8 µM; hit rate 0.43% among 370,000; AID 720596, 2013; in the data active = inhibition above about 24%; also: 0% = median of the test wells and 100% = reference compound wells
Starred values were filed as active, the others as inactive; / = not tested or not shown. Only some compounds are listed: those with a hit (about 1.8% of all), similar ones and a draw of the others.

SMILES	VHR inh abs	PfHsp40 rescue	Sa ugtP lethal	Sa RN4220 lethal	PrPC surface inh
COc1ccc(-c2cc(-c3ccc(OC)cc3)[nH]n2)cc1	-5	53*	53	5	4
CNC(=O)c1c(NC(=O)CS(=O)(=O)c2ccccc2)sc(C)c1C	/	51*	3	1	-1
Cc1ccc(NC(=O)C2CCCN(C(=O)Nc3ccc(F)cc3)C2)cc1 (centres undefined)	22	-1	1	3	-4
CCC(C(=O)OC)n1cnc2scc(-c3ccc(C)c(C)c3)c2c1=O (centres undefined)	-16	166*	8	3	-9
O=C(O)c1ccc(NN=Cc2ccc(-c3cccc(Cl)c3)o2)cc1	/	/	49	78	/
COc1ccccc1NCC(=O)NN=Cc1sccc1C	/	/	-2	4	/
CC(C)(C)c1ccc(-n2nc(C(N)=O)c(O)cc2=O)cc1	35	-1	6	7	-3
Cc1ccc(CNC(=O)CSc2ccc(-c3ccccn3)nn2)cc1	24	219*	15	4	-2
CCCCNC(=S)NNc1c(Cl)cc(Cl)cc1Cl	51*	0	5	13	6
O=C(Nc1ccc(Br)cn1)c1ccc(Cl)s1	52*	0	10	2	14
COc1ccc(S(=O)(=O)N(C)CC2Oc3ccc(NC(=O)Nc4c(C)noc4C)cc3C(=O)N(C(C)CO)CC2C)cc1 (centres undefined)	/	/	-2	0	/
Cc1ccc(OCC(=O)Nc2ccccc2N2CCOCC2)c(C)c1	52*	0	-7	10	11
COc1cc(C2C3C(C)N(C)C(=O)N(C)C3N(C)C(=O)N2C)ccc1O (centres undefined)	3	52*	2	2	-6
CCN(CC)c1ccc(C(NC(=O)C(C)C)c2ccc3cccnc3c2O)cc1 (centres undefined)	/	/	/	/	18
CCOC1OC(C(N)=O)=CC(c2cn(C(C)=O)c3ccccc23)C1CCCO (centres undefined)	/	/	3	10	/
O=C1NC(=S)S/C1=C\c1cc(Cl)ccc1Cl	/	-2	100*	100*	5
O=C(c1ccc(Cl)cc1)N1CCc2ccccc21	56*	0	12	4	3
CC(=O)OCC(=O)[C@@]1(O)CCC2C3CCC4=CC(=O)C=C[C@]4(C)[C@@]3(F)C(O)C[C@@]21C (some centres undefined)	/	/	4	8	/
CC(=O)NCC(=O)NC1CC(C)(C)Cc2c1cnn2-c1ccccc1 (centres undefined)	12	-1	4	2	6
O=C(Nc1nnc(C2=COCCO2)o1)c1cccc(C(F)(F)F)c1	-2	1	82	95*	1
O=C(Nc1ccc(N2CCN(C(=O)c3ccccc3)CC2)cc1)c1ccc(Br)o1	13	0	-8	-8	14
O=c1c2ccccc2sn1-c1ccc(F)cc1	/	102*	47	29	6
CN(C)S(=O)(=O)c1cccc(NC(=S)NN=CC2CC=CCC2)c1 (centres undefined)	/	/	5	7	/
Cc1cc(NN=Cc2ccccc2O)nc(-c2ccccc2O)n1	/	/	-15	-2	/
CC1CCC(=O)N(CCSc2ccc(Br)cc2)CC1 (centres undefined)	/	/	-10	8	/
SMILES	VHR inh abs	PfHsp40 rescue	Sa ugtP lethal	Sa RN4220 lethal	PrPC surface inh
COc1cccc(C=C2SC(=S)NC2=O)c1	/	-2	/	/	3
S=C(NN=C(c1ccccc1)c1ccccn1)N(Cc1ccccn1)Cc1ccccn1	/	135*	/	/	13
Nc1[nH]c(=O)ncc1F	5	370*	1	7	2
Cc1cc(O)c(C=O)c2c1C(=O)Oc1c(CO)c(O)c3c(c1O2)C(O)OC3=O (centres undefined)	12	161*	/	/	/
CCN1C(=O)C2C(c3ccc(-c4ccc(C(C)=O)cc4)c(OC)c3)N3CCC[C@@]3(C(=O)OC)C2C1=O (some centres undefined)	/	/	-1	9	/
CCC(C)C(C(=O)N1CCNCC1)n1cc(CCC(=O)O)nn1 (centres undefined)	/	/	-8	-4	/
CCC(CC)C(=O)Nc1cccc(C(=O)NCc2ccco2)c1	1	0	7	4	-4
CC(NC(=O)Nc1nnc(C(F)(F)F)s1)(C(F)(F)F)C(F)(F)F	11	-2	83*	74	57*
Cc1ccc(NC(=O)c2ccccc2)cc1	30	-1	6	4	-8
CC1CN(C(=O)C=Cc2ccccc2[N+](=O)[O-])CC(C)O1 (centres undefined)	/	/	-6	-1	/
O=C(NN=Cc1oc(O)c2ccccc12)c1ccccc1O	/	/	3	4	/
COc1cc(OCc2ccccc2)c2c(CCC(=O)O)cc(=O)oc2c1	/	2	/	/	11
CS(=O)(=O)c1sc(C#N)c2c1C(=O)CC(c1ccccc1)C2 (centres undefined)	23	2	/	/	51*
Clc1ccc(CN=C2Nc3ccccc3CS2)cc1	-2	2	52	19	0
CCn1cc(C(=O)O)c(=O)c2cc(F)c(N3CCN(C(=S)NC(=O)c4ccc(F)c(F)c4)CC3)cc21	-4	-1	100*	100*	2
COc1cc2cnc(-c3ccccc3)c(C(=O)c3ccc(OCc4ccccc4)cc3)c2cc1OC	/	-2	6	6	11
O=C(O)/C(=C\c1ccc(F)cc1)c1ccc(-c2ccccc2)cc1	-29	512*	3	10	8
CC(=O)c1c(C)[nH]c(C(=O)N2CCN(c3ncccn3)CC2)c1C	9	0	-4	-4	-3
CSc1ccccc1OCc1cc(C(=O)N2CCN(C)C(c3ccccc3)C2)no1 (centres undefined)	10	78*	-18	2	-2
O=C(Nc1cccc(S(=O)(=O)NC2=NCCC2)c1)c1cc(-c2ccco2)nc2ccccc12	52*	1	8	4	-7
O=C(c1ccccn1)N1N=C2C(=Cc3ccc(F)cc3)CCCC2C1c1ccc(F)cc1 (centres undefined)	/	/	-5	0	/
O=C(Nc1ccc(Cl)cc1)NC1CCCCC1Cc1ccco1 (centres undefined)	-10	226*	-22	7	13
COc1ccccc1N(CCC#N)C(=O)CSc1nc(-c2ccccc2)cn1N	32	36*	-6	-5	-2
O=C(N/N=C/c1cc(Br)ccc1O)c1ccccc1Cl	-17	466*	/	/	3
C#CCOCCOCCOCCNc1nc(N2CCN(C(=O)C(CCC(=O)O)n3cc(C(N)CC(C)C)nn3)CC2)nc(N2CCN(C(=O)C(Cc3cc4ccccc4[nH]3)n3cc(C(N)CC(C)C)nn3)CC2)n1 (centres undefined)	/	/	-5	2	/
SMILES	VHR inh abs	PfHsp40 rescue	Sa ugtP lethal	Sa RN4220 lethal	PrPC surface inh
CC(NC(=O)COC(=O)/C=C/c1ccc(Cl)cc1)c1ccccc1 (centres undefined)	-4	32*	-4	-1	7
COc1cc(C=NNC(=O)C(=O)/C=C2\NC(C)(C)Cc3ccccc32)ccc1O	/	/	4	2	/
Cc1cccc(C(=O)NN=Cc2ccncc2)c1	/	/	5	0	/
COc1ccc(-c2cc(C#N)nc(N3CCN(c4ccccc4)CC3)n2)cc1	53*	0	5	-1	0
CC(=NNC(=O)C(O)c1ccccc1)c1ccc(Br)s1 (centres undefined)	/	/	4	2	/
COc1cccc(/C=N/NC(=O)c2cc(-c3cccn3C)n[nH]2)c1O	-5	160*	/	/	3

Compound activity as filed in PubChem.
